From PubChem BioAssay AID1851 (National Center for Advancing Translational Sciences (NCATS), 2009)
About 4,000 (25%) of roughly 16,000 compounds were called active. Another 26% or so got no clear call; they are omitted. Only a sample is shown. Values without a mark were called inactive. Calls come from the whole dose curve; as a rule, active = well fitted curve in the direction sought with a large enough effect; inconclusive = small, poorly fitted or top-dose-only effect, or effect the other way; inactive = no such curve, though single readings can be large or run the other way.
% is set by controls: 0 for no effect and ±100 for the full control effect.

What follows are compounds tested against Cytochrome P450 2C9 (Homo sapiens) (UniProt P11712) (assay: Cytochrome panel assay with activity outcomes). Conditions: recombinant CYP, pro-luciferin dealkylation, luminescence, p450-cyp2c9; series mostly up to 57.1 µM; activity, negative = inhibition: at the top concentration.
Cytochrome P450 2C9 (Homo sapiens), sequence (P11712 whole entry, looked up): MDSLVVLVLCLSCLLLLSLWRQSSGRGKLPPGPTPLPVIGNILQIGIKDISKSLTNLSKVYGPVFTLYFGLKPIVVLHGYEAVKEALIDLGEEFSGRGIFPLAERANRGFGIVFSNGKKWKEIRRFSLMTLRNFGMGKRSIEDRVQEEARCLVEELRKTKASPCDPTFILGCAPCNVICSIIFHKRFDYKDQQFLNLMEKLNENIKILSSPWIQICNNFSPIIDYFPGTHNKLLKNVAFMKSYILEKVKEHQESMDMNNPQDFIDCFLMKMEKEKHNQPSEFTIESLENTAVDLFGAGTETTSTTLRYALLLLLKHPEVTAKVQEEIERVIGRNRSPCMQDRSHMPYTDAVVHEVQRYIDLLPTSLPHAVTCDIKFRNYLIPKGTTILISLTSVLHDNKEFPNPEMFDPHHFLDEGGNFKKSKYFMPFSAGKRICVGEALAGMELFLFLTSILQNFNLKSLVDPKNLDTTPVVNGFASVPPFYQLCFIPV
In the case of `O=C(OCC1CC(c2ccccc2)=NO1)c1ccc(Cl)cc1` (centres undefined), the “activity, negative = inhibition” value is reported as -26.7%. `CNc1cc(-c2c(C)noc2C)ncn1` gave an activity, negative = inhibition of 9.86% [at 2.29 µM]. In the case of `CCOC(=O)CNS(=O)(=O)c1cc(-c2nn(C)c(=O)c3ccccc23)ccc1C`, the AC50 is reported as 0.316 µM (active). With `C[N+](C)(CCCCCC[N+](C)(C)CCCN1C(=O)c2cccc3cccc(c23)C1=O)CCCN1C(=O)c2cccc3cccc(c23)C1=O` the “activity, negative = inhibition” value was 10.1%. `c1ccc([C@H](CCN2CCCC2)c2ccccn2)cc1` was tested, and the activity, negative = inhibition was 10.4% [at 11.4 µM]. With `Cc1ccccc1OCC(=O)Nc1ccc(N2CCN(C(=O)C(C)C)CC2)c(Cl)c1` the AC50 was 3.98 µM (active). For `COC(=O)[C@@]1(Cc2ccccc2)[C@H]2c3cc(C(=O)N4CCCC4)n(Cc4ccc(C)o4)c3C[C@H]2CN1C(=O)c1ccccc1`, the AC50 was 1 µM (active). In the case of `O=C1CC(NCCC2=CCCCC2)C(=O)N1c1cccc(Cl)c1Cl` (centres undefined), the AC50 is reported as 14.1 µM (active). For `COC(=O)[C@@]1(Cc2ccccc2)[C@H]2c3cc(C(=O)N4CCCC4)[nH]c3C[C@H]2CN1C(=O)c1ccccc1`, the AC50 was 0.794 µM (active). `COC(=O)[C@@]1(Cc2ccccc2)[C@H]2c3cc(C(=O)N(C)C)n(Cc4ccsc4Br)c3C[C@H]2CN1C(=O)c1ccccc1` was tested, and the AC50 was 3.98 µM (active). `CC(C)c1nnc(NC(=O)c2sc3ccccc3c2Cl)s1` was tested, and the AC50 was 12.6 µM (active). `S=C(NCc1ccco1)N1CCN(C(c2ccccc2)c2ccccc2)CC1` was tested, and the AC50 was 3.16 µM (active). In the case of `CCn1c(COc2ccccc2)nnc1SCC(=O)c1cccc([N+](=O)[O-])c1`, the AC50 is reported as 22.4 µM (active). In the case of `Cc1nc2cnc(N3CCN(C)CC3)nc2n(C)c1=O`, the “activity, negative = inhibition” value is reported as 3.4%. `Cc1ccccc1Cn1c(Cc2ccccc2)nc2ccccc21` was tested, and the AC50 was 5.01 µM (active). `Cc1nc(SCc2cccc(Oc3ccccc3)c2)n[nH]1` was tested, and the AC50 was 15.8 µM (active). `Nc1ccc2[nH]cc(CCC(=O)O)c2c1` was tested, and the activity, negative = inhibition was -7.47% [at 11.4 µM]. For `O=C(CN1CCN(S(=O)(=O)c2ccc(F)cc2)CC1)Nc1ccc(Cl)c(C(F)(F)F)c1`, the “activity, negative = inhibition” value was -23.9%. With `O=C(C(NS(=O)(=O)c1cccs1)c1ccccc1)N1CCN(c2ccccc2)CC1` (centres undefined) the AC50 was 8.91 µM (active). In the case of `Cc1nc2cnc(N3CCN(C)CC3)nc2n(-c2ccccc2)c1=O`, the “activity, negative = inhibition” value is reported as 23.4%. For `CC(C)CC1CC(=O)OC1(C)C(=O)CSc1nc2ccccc2s1` (centres undefined), the AC50 was 28.2 µM (active). `Cc1oc(-c2ccccc2F)nc1CSCC(=O)NCc1ccc2c(c1)OCO2` was tested, and the AC50 was 4.47 µM (active). For `N#C/C(=C\c1ccc(Cl)cc1)c1nc2ncccc2[nH]1`, the AC50 was 7.08 µM (active). In the case of `CC(=O)OCC(=O)[C@@]1(OC(C)=O)[C@H](C)C[C@H]2[C@@H]3C[C@H](F)C4=CC(=O)C=C[C@@]4(C)[C@]3(F)[C@H](O)C[C@@]21C`, the activity, negative = inhibition is reported as -50.1% [at 25.6 µM]. `CCNc1ncc2nc(-c3cccs3)c(=O)n(CCc3ccccc3)c2n1` was tested, and the “activity, negative = inhibition” value was -4.57%. For `Fc1ccc(NC(=S)NCCc2ccccc2)c(F)c1F`, the AC50 was 5.01 µM (active). Work on `O=C1CCCC=C1[C@@H](O)C1CCCCC1` yielded an activity, negative = inhibition of 14.2% [at 11.4 µM]. In the case of `CC(=O)NNC(=O)N1Cc2ccccc2Oc2ccc(Cl)cc21`, the “activity, negative = inhibition” value is reported as -14.7%. Compound `CN(C)Cc1ccccc1-c1ccc2ncnc(NC3CCNCC3)c2c1` has an activity, negative = inhibition of 7.8% [at 2.29 µM]. For `O=C(O)[C@H]1CCCC[C@@H]1C(=O)Nc1nc2ccccc2[nH]1`, the “activity, negative = inhibition” value was 2.98% [at 11.4 µM]. `COCCCNC(=O)CCC(=O)Nc1ccc2nc(N3CCOCC3)cc(C)c2c1` was tested, and the “activity, negative = inhibition” value was -26.7%. With `Cc1cc(CNC(=O)[C@@H]2C[C@H]2[C@@H](NP(=O)(c2ccccc2)c2ccccc2)c2ccccc2)nn1C` the “activity, negative = inhibition” value was -1.27%. In the case of `C/C(CCN1CCCCc2nc(C)c(C)cc21)=N\O[C@@H](C)CN1CCCCc2nc(C)c(C)cc21`, the “activity, negative = inhibition” value is reported as 7.62% [at 11.4 µM]. For `CCOC(=O)CSc1cc(CS(=O)c2ccc(Cl)cc2)nc(-c2ccccc2)n1` (centres undefined), the AC50 was 1.26 µM (active). For `Cc1ccccc1-c1cncnc1N1CCN(C)CC1`, the activity, negative = inhibition was 18.6% [at 2.29 µM]. For `CCOc1cc(S(=O)(=O)N(Cc2ccccc2)Cc2ccccc2)c(OCC)cc1-n1cnnn1`, the AC50 was 7.94 µM (active). `O=C(O)c1c(-c2c3ccc(=O)cc-3oc3cc(O)ccc23)cc2ccccc2c1-c1ccccc1` was tested, and the “activity, negative = inhibition” value was 13% [at 11.4 µM]. For `O=C(O)[C@H]1CN[C@H](C(=O)O)C1`, the “activity, negative = inhibition” value was 0.543%. In the case of `Cc1[nH]c2ccccc2c1CCNC(=O)c1ccc2c(c1[N+](=O)[O-])C(=O)c1ccccc1C2=O`, the “activity, negative = inhibition” value is reported as -4.48%. With `O=C(O)CCC(=O)c1ccc2sc3ccccc3c2c1` the activity, negative = inhibition was -2.22% [at 11.4 µM]. With `N#Cc1c(-c2ccccc2)ccnc1Oc1ccccc1` the AC50 was 7.08 µM (active). For `N[C@@H](Cc1cccc([N+](=O)[O-])c1)C(=O)O`, the activity, negative = inhibition was 16.8% [at 11.4 µM]. For `Cc1ccc2c(c1)N(CCC(=O)NCc1cccnc1)C(=O)CO2`, the AC50 was 14.1 µM (active). For `Cc1cc(NC(=O)c2c([N+](=O)[O-])c(C)nn2C)no1`, the “activity, negative = inhibition” value was 9.1%. For `COc1ccc(Cc2n[nH]c(=O)c3ccccc23)cc1OC`, the AC50 was 25.1 µM (active). In the case of `COc1ccccc1CN1CCC2(CC1)CCN(C(=O)c1c(C)noc1C)CC2`, the “activity, negative = inhibition” value is reported as -3.96%. In the case of `O=C1/C(=N\O)Cc2ccccc21`, the “activity, negative = inhibition” value is reported as -18.6%. `O=C(O)[C@@H]1[C@@H](C(=O)Nc2ncccn2)[C@@H]2C=C[C@@H]1O2` was tested, and the activity, negative = inhibition was 2.98% [at 11.4 µM]. `C#CCCCO/N=C1/C[C@@H](O)[C@@H](O)[C@@H]2[C@@H]3C(=O)N([C@@H](C)c4ccccc4)C(=O)[C@H]3CC[C@@H]12` was tested, and the activity, negative = inhibition was -23.8% [at 11.4 µM]. For `O=C1[C@@H]2[C@H]3[C@H](O)[C@H](O)C/C(=N/OCc4ccccc4)[C@H]3CC[C@H]2C(=O)N1c1ccc(F)cc1F`, the activity, negative = inhibition was 12.6% [at 11.4 µM]. `COc1ccccc1N1CCN(C[C@@H](C(=O)NC(C)(C)C)c2ccccc2)CC1` was tested, and the “activity, negative = inhibition” value was 9.59%. `CC[C@](N)(CCC(=O)O)C(=O)O` was tested, and the “activity, negative = inhibition” value was 15%. With `O=C(Oc1ccccc1)N1CCC2(CCCN(c3ccc(-c4ccccc4)cc3)C2)CC1` the AC50 was “inactive”. Compound `Cc1ccc(S(=O)(=O)N[C@@H]2COC(=O)C/C=C\[C@H](C)COC(=O)N[C@@H](C)C(=O)C/C=C\[C@H]2C)cc1` has an activity, negative = inhibition of 7.18% [at 11.4 µM]. With `NNC(=O)[C@@H](O)[C@H](O)[C@H](O)CO` the activity, negative = inhibition was -4.21% [at 11.4 µM]. With `CCOC(=O)c1ccccc1OCc1cc(/C=N/n2cnnc2)ccc1OC` the AC50 was 2.24 µM (active). For `COc1cccc(-c2nccc(NCc3cccnc3)n2)c1`, the activity, negative = inhibition was 0.577% [at 2.29 µM]. `CC(C)(C)C1CCC(OCC(O)CN2CCN(c3ccccc3)CC2)CC1` (centres undefined) was tested, and the “activity, negative = inhibition” value was -17.4%. With `O=C1c2ccccc2C(=O)N1CCCCN(C(=O)c1ccc([N+](=O)[O-])cc1)c1ccc(Cl)cc1` the AC50 was 1.78 µM (active). For `Cc1cccc(C)c1OCC(O)CNC(C)(C)C` (centres undefined), the “activity, negative = inhibition” value was -10.3%. `CC(C)=CCc1c2c(c3occ(-c4ccc(O)c(O)c4)c(=O)c3c1O)C=CC(C)(C)O2` was tested, and the AC50 was 3.16 µM (active). For `CS(=O)(=O)Nc1cccc(-c2cncnc2Nc2ccccc2)c1`, the activity, negative = inhibition was -11.4% [at 2.29 µM]. Work on `CO[C@H]1COC(=O)[C@H](C)COC(=O)C/C=C\[C@@H](C)[C@H](OC)COC(=O)C/C=C\[C@@H]1C` yielded an activity, negative = inhibition of 8.36% [at 11.4 µM]. Work on `CN(C)C[C@H]1CCC2=C(C1=O)C(c1ccc(Cl)c(Cl)c1)C1=C(CC[C@H](CN(C)C)C1=O)O2` yielded an activity, negative = inhibition of -1.08% [at 11.4 µM].
